Assay: compound effects on lung adenocarcinoma cell viability – A549, calcein-AM fluorescence, 48 h, basal, profiling panel (AID 1162); further: test concentration not given here
Conditions: higher = more signal

Going from COC(=O)Cn1c(C(=O)N2CCCC2)cc2c1C[C@H]1CN(C(=O)c3ccccc3)[C@@](Cc3ccccc3)(C(=O)OC)[C@@H]21 to COC(=O)[C@@]1(Cc2ccc(OC)cc2)[C@H]2c3cc(C(=O)N(C)C)n(Cc4ccc(C)c(F)c4F)c3C[C@H]2CN1C(=O)c1ccccc1, the z-score falls from -0.162 to -1.81.

Going from O=C1C[C@@](C(=O)NCCN2CCOCC2)(c2ccc([N+](=O)[O-])cc2)[C@@H](c2ccc(CO)cc2)N1C1CCCCC1 to O=C1C[C@@](C(=O)NC2CC2)(c2ccc([N+](=O)[O-])cc2)[C@@H](c2ccc(CO)cc2I)N1CC12CC3CC(CC(C3)C1)C2, the z-score falls from 1.16 to -2.31.

Going from CC(=O)NCCCC[C@@H]1NC(=O)[C@H]2C[C@@H](C(=O)NCCCCCCN(C)C)[C@@H](c3cccc(OCCO)c3)N2C1=O to CC(=O)NCCCC[C@@H]1NC(=O)[C@H]2C[C@@H](C(=O)NCCCCCCN(C)C)[C@@H](c3ccc(O)cc3)N2C1=O, the z-score falls from 0.214 to -0.345.

First: CC(C)(C)OC(=O)CC[C@]1(C(=O)N2CCCCC2)N=C(c2ccc(OCCCO)cc2)O[C@H]1c1ccccc1
Second: C=CC[C@]1(C(=O)N2CCCCC2)N=C(c2ccc(OCCCO)cc2)O[C@H]1c1ccccc1N=[N+]=[N-]
The z-score of the first is higher: 2.04 for the first, -0.871 for the second.

Compared with O=C1C2C=CC(C(O)Cc3ccccc3)N(Nc3ccc([N+](=O)[O-])cc3)C2C(=O)N1c1ccccc1 (stereo unspecified), O=C1C2C=CC(C(O)C#Cc3ccccc3)N(Nc3ccccc3)C2C(=O)N1c1ccccc1 (stereo unspecified) is higher in z-score: -0.356 for the first, -0.284 for the second.

Going from C=C(COC)C(=O)CC[C@H](OC(=O)c1ccccc1-c1ccccc1C(=O)O)c1cccc(OCCO)c1 to C=C(CCCC)/C(=C/C[C@@H](OC(=O)c1ccncc1)c1cccc(OCCO)c1)c1cc(C(=O)OC)ccc1OC, the z-score rises from -0.339 to 1.25.

First: C=CC[C@@]1(C(=O)NCC(O)CO)N=C(c2ccc(OCCCO)cc2)O[C@@H]1c1ccccc1CN=[N+]=[N-] (stereo partly specified)
Second: [N-]=[N+]=NCc1ccccc1C[C@]1(C(=O)N2CCCCC2)N=C(c2ccc(OCCCO)cc2)O[C@H]1c1ccccc1CN=[N+]=[N-]
The z-score of the first is higher: 2.22 for the first, 0.0482 for the second.

Going from O=C(CS)NCCCCCCNC(=O)[C@@H]1C[C@@H]2C(=O)N[C@@H](Cc3ccccc3)C(=O)N2[C@@H]1c1ccc(O)cc1 to C[N+](C)(C)CCCCNC(=O)[C@H]1C[C@H]2C(=O)NCC(=O)N2[C@H]1c1cccc(OCCO)c1, the z-score falls from -0.401 to -0.471.

Compared with CC(C)[Si](OCC[C@H]1O[C@]2(C(=O)N(Cc3ccccc3)c3ccccc32)[C@@H](C)[C@@H]1[Si](C)(C)O)(C(C)C)C(C)C, CC(C)C[C@@H]1NC(=O)[C@H](CC(C)C)NC(=O)[C@@]23C(=O)N[C@@H](Cc4ccccc4)C2[C@H](C)[C@@]2(C)O[C@H]2C3/C=C/CC/C=C/CNC1=O (stereo partly specified) is lower in z-score: -0.287 for the first, -0.422 for the second.

First: C=CCC(OC(C)=O)[C@@H]1[C@@H](N(Cc2ccc(-c3cccc(C(F)(F)F)c3)o2)C(=O)Cc2ccc(F)cc2)c2cc(OCCCO)ccc2N1C(=O)c1ccc(-c2ccccc2)cc1 (stereo partly specified)
Second: CCOC(=O)C[C@H]1[C@H](OC(=O)c2cc3ccccc3oc2=O)[C@@H](NC(=O)C2CCCCC2)c2cc(OCCCO)ccc2N1C(=O)c1ccc2ccccc2n1
The z-score of the first is higher: 0.468 for the first, -0.133 for the second.

Compared with C=C[C@H](OC)[C@@H](OC(=O)Nc1ccc(SC)cc1)c1ccc(O)c(F)c1, CCCC=C(CCC)[C@@H](NC(=O)c1ccc(C(F)(F)F)cc1)c1ccccc1 is lower in z-score: 0.137 for the first, -0.842 for the second.

Going from O=C1O[C@H](c2ccccc2)[C@H](c2ccccc2)N2[C@H]1[C@@H](C(=O)NC[C@H](O)c1ccccc1)[C@]1(C(=O)Nc3ccc(C#CC4(O)CCCCCC4)cc31)[C@H]2c1ccc(OCCO)cc1 to O=C1O[C@H](c2ccccc2)[C@H](c2ccccc2)N2[C@H]1[C@@H](C(=O)NC[C@H](O)c1ccccc1)[C@]1(C(=O)Nc3ccc(C#CC4=CCCCC4)cc31)[C@H]2c1ccc(OCCO)cc1, the z-score rises from -1.2 to 0.0545.

First: O=C1NC(=O)C2C1C=CC(C(O)C=Cc1ccc([N+](=O)[O-])cc1)N2Nc1ccccn1 (stereo unspecified)
Second: COc1ccc(NN2C(C(O)c3cc(OC)c(OC)c(OC)c3)C=CC3C(=O)N(C4CCCCC4)C(=O)C32)cc1 (stereo unspecified)
The z-score of the first is higher: 0.183 for the first, -0.753 for the second.

Compared with NC(=O)NCC#Cc1ccc2c(c1)[C@]1(C(=O)N2)[C@H](C(N)=O)[C@H]2C(=O)O[C@H](c3ccccc3)[C@H](c3ccccc3)N2[C@@H]1c1ccccc1OCCO, O=C1O[C@H](c2ccccc2)[C@H](c2ccccc2)N2[C@H]1[C@@H](C(=O)Nc1nc3ccccc3s1)[C@]1(C(=O)Nc3ccc(C#CC4(O)CCCCCC4)cc31)[C@H]2c1ccc(O)cc1 is higher in z-score: -1.23 for the first, -0.0457 for the second.

Compared with COc1cc2c(cc1OC)CN(C(=O)[C@H]1[C@@H]3C(=O)O[C@@H](c4ccccc4)[C@@H](c4ccccc4)N3[C@@H](c3ccc(O)cc3)[C@]13C(=O)Nc1ccc(C#CC4(O)CCCCCC4)cc13)CC2, O=C(NCc1ccccc1)[C@@]1(Cc2ccccc2)COC(c2ccc(OCCCO)cc2)=N1 is lower in z-score: 0.273 for the first, -1.65 for the second.

First: O=C1OCCC/C=C\[C@H]2OC34C=CCN(CCN5CCOCC5)C(=O)[C@H]3N(CCCCCO)C(=O)[C@@H]4C12 (stereo partly specified)
Second: C#CCCCON=C1C[C@@H](O)[C@@H](O)[C@@H]2[C@@H]3C(=O)N(Cc4ccc5c(c4)OCO5)C(=O)[C@@H]3CC[C@@H]12
The z-score of the first is higher: 0.739 for the first, 0.347 for the second.

First: Cc1ccc(S[C@]2(C(=O)NCCCN(C)C)CC(=O)N(Cc3ccccc3)[C@@H]2c2ccc(CO)cc2I)cc1
Second: COC(=O)C1=CC(c2ccc(CO)cc2)=CC(c2cccs2)N(Cc2cccc(OC(F)(F)F)c2)C=C1C(=O)OC (stereo unspecified)
The z-score of the first is higher: 1.03 for the first, -0.425 for the second.

Going from C=C(CCCC)/C(=C/C[C@@H](OC(=O)c1ccncc1)c1ccc(CO)o1)c1cnc2ccccc2c1 to CC[C@H]1C2=C3C(CC[C@H]4C(OC)OC[C@](C)([C@@H]34)N(C(=O)OC(C)(C)C)C2)C(CO)C1CO (stereo partly specified), the z-score falls from 1.18 to -0.499.
